# Bioassay records: PubChem BioAssay, Sanford-Burnham Center for Chemical Genomics
# p-CIP stab down: p/CIP-EGFP fusion destabilizers, primary screen, fluorescence, F442A cells; AID 1984, 2009; decrease of EGFP signal, % at 10 µM; 0.01% of 290,000 active; 16 h;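 active means EGFP signal decrease of at least 30% at 10 µM or well 3 SD below plate mean, unless failing retest; inactive means the rest, including hits failing retest or dose response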
# Target sequence (Q05BA5 1-1403): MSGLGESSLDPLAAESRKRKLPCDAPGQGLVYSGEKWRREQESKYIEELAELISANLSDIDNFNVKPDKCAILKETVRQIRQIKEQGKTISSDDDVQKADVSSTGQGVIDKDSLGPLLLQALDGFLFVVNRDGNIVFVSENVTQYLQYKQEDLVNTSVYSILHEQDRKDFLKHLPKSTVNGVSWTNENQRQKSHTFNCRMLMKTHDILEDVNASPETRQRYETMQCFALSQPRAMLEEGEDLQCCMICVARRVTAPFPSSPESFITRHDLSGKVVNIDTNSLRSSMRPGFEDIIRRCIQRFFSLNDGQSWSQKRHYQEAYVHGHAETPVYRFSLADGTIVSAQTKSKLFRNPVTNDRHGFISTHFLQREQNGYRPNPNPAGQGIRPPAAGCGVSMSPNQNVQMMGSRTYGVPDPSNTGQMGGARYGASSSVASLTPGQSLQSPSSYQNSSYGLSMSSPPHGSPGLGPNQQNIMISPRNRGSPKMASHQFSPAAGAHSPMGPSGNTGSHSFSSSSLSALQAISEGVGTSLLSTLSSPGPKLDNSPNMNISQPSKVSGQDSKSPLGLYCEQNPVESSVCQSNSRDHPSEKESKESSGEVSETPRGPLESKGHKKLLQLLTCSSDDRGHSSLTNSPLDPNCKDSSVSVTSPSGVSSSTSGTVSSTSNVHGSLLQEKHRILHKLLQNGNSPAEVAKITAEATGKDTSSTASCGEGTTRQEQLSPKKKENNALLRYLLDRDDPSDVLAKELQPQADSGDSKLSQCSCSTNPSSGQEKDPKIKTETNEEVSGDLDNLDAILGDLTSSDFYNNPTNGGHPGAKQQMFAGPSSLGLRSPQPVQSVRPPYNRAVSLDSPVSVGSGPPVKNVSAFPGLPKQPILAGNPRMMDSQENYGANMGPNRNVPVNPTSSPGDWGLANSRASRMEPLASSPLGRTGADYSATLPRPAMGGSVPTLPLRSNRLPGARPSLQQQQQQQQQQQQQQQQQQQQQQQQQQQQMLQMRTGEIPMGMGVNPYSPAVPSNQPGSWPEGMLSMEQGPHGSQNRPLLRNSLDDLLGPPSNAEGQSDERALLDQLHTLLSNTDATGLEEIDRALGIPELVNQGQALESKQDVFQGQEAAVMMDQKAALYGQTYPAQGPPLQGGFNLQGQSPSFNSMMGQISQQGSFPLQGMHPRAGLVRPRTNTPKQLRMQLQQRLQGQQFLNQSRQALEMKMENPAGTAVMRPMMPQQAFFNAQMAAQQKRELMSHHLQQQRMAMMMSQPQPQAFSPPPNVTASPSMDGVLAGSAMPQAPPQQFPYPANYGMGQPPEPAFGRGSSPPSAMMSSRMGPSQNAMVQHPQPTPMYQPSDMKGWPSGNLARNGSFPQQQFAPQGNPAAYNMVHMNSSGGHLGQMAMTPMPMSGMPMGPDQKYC
# PHOSPHO1 block: PubChem AID 1565; Phosphoethanolamine/phosphocholine phosphatase (Homo sapiens), Q8TCT1; recombinant PHOSPHO1, absorbance phosphatase assay; inhibition, % at 13.3 µM; 1.1% of 290,000 active; in the data active means inhibition above about 60%
# UBC9 SUMO inh: inhibitors of in vitro SUMOylation cascade, primary screen, biochemical, HTRF, uHTS; SUMO-conjugating enzyme UBC9 (Homo sapiens), P63279; HTRF SUMOylation assay, SAE1/SAE2 + UBC9; inhibition, % at 35 µM; 0.36% of 290,000 active; in the data active means inhibition above about 50%, passing the limit was not always enough
# NadD inh: inhibitors of S. aureus NadD, primary screen, biochemical, colorimetric, uHTS | Nicotinate-nucleotide adenylyltransferase NadD (Staphylococcus aureus N315) | inhibition, % at 20 µM | purified NadD enzyme, colorimetric absorbance read-out | 0.78% of 360,000 active | AID 602399, 2012; in the data active means inhibition above about 26%
# Hits are given with their value; – = inactive; · = no result given. A selection: hits, their analogues and other compounds. The true share with any hit is near 1.8%.
SMILES,p-CIP stab down,PHOSPHO1 block,UBC9 SUMO inh,NadD inh
O=C(CSc1nnc(-c2ccccc2)o1)c1nnc(-c2ccccc2)o1,–,93.5,–,–
CCOC(=O)c1sc(NC(=O)C(CC)Sc2nnc3c4ccccc4n(C(C)C)c3n2)nc1C (centres undefined),–,68.4,–,–
COc1ccc2cc(C3CC(c4ccco4)=NN3S(C)(=O)=O)c(Cl)nc2c1 (centres undefined),–,–,–,–
O=C/C(=C\Nc1ccc(Cl)cn1)c1nc2ccccc2o1,–,–,–,–
CN(C)c1ncnc2c1ncn2[C@H]1CN(Cc2cccs2)C[C@@H](CO)O1,·,·,·,–
Cc1[nH]c(=O)nc(NN=Cc2ccc(Cl)cc2)c1C(=O)Nc1ccc(Cl)cc1,·,·,·,–
O=C(CSc1nc2ccccc2n1Cc1ccccc1)N/N=C/c1ccco1,–,–,–,–
CC(C)Nc1nc(NC(C)C)nc(Nn2cnnc2)n1,–,–,–,–
CC1(C(=O)NS(=O)(=O)c2ccc(C#N)cc2)CCN1C(=O)CC1CC1 (centres undefined),·,·,·,–
O=C(Nc1nc(-c2ccccn2)cs1)c1ccc([N+](=O)[O-])o1,–,92.7,–,–
CC(C)Nc1nc(NC(C)C)nc(N(C)n2cnnc2)n1,–,94,–,–
CCOC(=O)C1CCN(S(=O)(=O)c2cccc(-c3cn4cc(Cl)ccc4n3)c2)CC1,–,97,–,–
C(=C\c1ccccc1)/CN1CCN(C(CCc2ccccc2)c2nnnn2C2CCCC2)CC1 (centres undefined),·,·,·,–
O=C(O)c1cc(S(=O)(=O)Nc2ccc3oc(=O)sc3c2)ccc1O,–,63.2,–,·
C[C@@H](C(=O)Nc1nc(-c2ccccn2)cs1)N1C(=O)C2CCCCC2C1=O (some centres undefined),–,69.6,–,–
CNc1cnc(-c2ccsc2)cn1,·,·,·,–
Cc1ccsc1C(=O)OCc1csc(-c2ccccc2)n1,–,–,–,–
COc1cccc(/C=C2\SC(=S)N(CCC(=O)NNC(=O)c3ccccc3OC)C2=O)c1,–,–,–,–
COCc1cc(C)nc2sc(C(=O)Nc3nccs3)c(N)c12,–,83,–,–
CCOc1ccc(-n2c(-c3ccccc3)c[n+]3c2CCC3)cc1,–,–,–,–
CCC(=O)Nc1nnc(SCc2ccc(F)cc2)s1,–,–,–,–
CC1CCCCC1NC(=O)CCCCCn1c(=S)[nH]c2ccccc2c1=O (centres undefined),–,63,–,–
O=C(O)c1cccc2cccc(-c3c4ccc(=O)c(O)c-4oc4c(O)c(O)ccc34)c12,·,·,·,83
Cc1ccccc1N=Nc1ccc(O)c2ncccc12,–,–,–,32.7
Cc1ccc(NC(=S)NNC(=S)NCc2ccccc2)cc1,–,75.2,–,–
SMILES,p-CIP stab down,PHOSPHO1 block,UBC9 SUMO inh,NadD inh
O=C(CN1C(=O)/C(=C/c2ccco2)SC1=S)Nc1ccc(O)c(C(=O)O)c1,–,–,51,–
CCCC(=O)N1CCCC1(C)C(=O)NCc1ccc(SC)cc1 (centres undefined),·,·,·,–
Cn1ccnc1SCC(=O)c1ccc([N+](=O)[O-])cc1,–,–,–,–
COc1ccccc1-c1cc(-c2ccccc2)nc(SC(C(N)=O)c2ccccc2)c1C#N (centres undefined),–,–,–,36
CCOCC(=O)Nc1cc(S(=O)(=O)N2CCOCC2)ccc1N1CCCCC1,–,75,–,–
FC(F)(F)c1cccc(NC(=S)NCc2ccccn2)c1,–,–,–,–
COc1ccc(N(C)C(=O)C2CCCN2S(=O)(=O)c2cccc3nsnc23)c(OC)c1 (centres undefined),–,64,–,–
CCOC(=O)N1CCN(C(=O)c2ccc3c(=O)n(-c4ccc(OC)cc4)c(=S)[nH]c3c2)CC1,–,–,–,–
CCn1c(SCc2cccc(F)c2)nnc1-c1ccncc1,–,–,–,–
Cc1ccc(N2CC(C(=O)NC3=NCCS3)CC2=O)cc1 (centres undefined),–,–,–,–
O=c1c2c3c(sc2nc2n1CCCCC2)CCCCC3,–,–,–,–
COc1ccccc1/C=C/C=N/n1c(-c2ccccc2)n[nH]c1=S,–,98.6,–,–
CCN1C(=O)/C(=C2/C=Cc3ccccc3N2C)OC1=S,–,65.0,–,–
O=c1[nH]c(Nc2ccccc2)cc2cc(Br)ccc12,·,·,·,–
c1ccc2c(-c3nc4ccccc4[nH]3)cccc2c1,·,·,·,–
COc1ccc2c(-c3ccc(S(N)(=O)=O)cc3)c(-c3ccc(S(C)(=O)=O)cc3)sc2c1,·,·,·,–
CON(C)C(=O)C[C@@H]1C[C@H](OC(=O)c2ccc([N+](=O)[O-])cc2)CN1C(=O)OC(C)(C)C,·,·,·,–
CCc1ccc(S(=O)(=O)/N=C2\C=CC(=O)c3ccccc32)cc1,–,–,·,·
CCOCCC(=O)Nc1ccc2c(c1)c(=O)n(C)n2C/C=C/c1ccccc1,·,·,·,–
CCN(CC)CCN(C)C(=O)c1[nH]c(C(F)(F)F)nc1-c1ccccc1,·,·,·,–
CC(=O)c1ccc(N/N=C2/CCCNC2=O)cc1,–,–,–,–
Cc1cc(=O)n(CCCc2ccccc2)[nH]1,·,·,·,–
O=C(Nc1cccc(C(F)(F)F)c1)c1ccc2nc(-c3ccco3)c(-c3ccco3)nc2c1,–,–,–,65
COc1ccc(-n2c(CCc3ccccc3)nnc2SCC(=O)c2ccccc2)cc1,–,–,–,–
COCCN(CCOC)Cc1cc(=O)oc2cc(C)c(Cl)cc12,·,·,·,–
SMILES,p-CIP stab down,PHOSPHO1 block,UBC9 SUMO inh,NadD inh
Cc1cccn2c(=O)c3cc(C(=O)NC4CCCCCC4)sc3nc12,–,–,55,–
CC1(C(=O)NCc2ccccn2)CCN1C(=O)Cc1ccc(Cl)cc1Cl (centres undefined),·,·,·,–
CCOC(=O)c1sc(N=NC2=C(O)CCCC2=O)c(C(=O)OCC)c1C,–,–,–,37.5
COc1ccccc1C(=O)CSc1n[nH]c(N)n1,–,80,–,–
CC(C)CC1C(=O)N(Cc2cn(Cc3ccco3)nn2)CCS(=O)(=O)N1Cc1ccc(-c2ccc(F)cc2)cc1 (centres undefined),·,·,·,–
Cc1ccc(NC(=O)C2(C)CCN2C(=O)Cc2ccc(C(C)C)cc2)cc1 (centres undefined),·,·,·,–
CN(C)c1ncnc2c1ncn2[C@H]1CN(CCN2CCOCC2)C[C@@H](CO)O1,·,·,·,–
Cc1ccc(/C=C2\SC(=S)N(/N=C/c3cc([N+](=O)[O-])ccc3O)C2=O)o1,–,–,·,36.8
CCn1c2ccccc2c2cc(N=C3SC(CC(=O)Nc4ccccc4OC)C(=O)N3C)ccc21 (centres undefined),–,–,–,–
C[C@H]1CN([C@@H](C)CO)C(=O)c2cc(Br)cnc2O[C@@H]1CN(C)S(=O)(=O)c1cn(C)cn1,·,·,·,–
COCCCN(Cc1cc(OC)c(OC)c(OC)c1)C(=S)Nc1cccc(SC)c1,·,·,·,–
CCN(C(=S)Nc1cccnc1)c1cccc2ccccc12,–,–,99.5,–
CC1=NN(c2ccccc2)C(=O)/C1=C\c1ccc(Oc2ccc([N+](=O)[O-])cc2[N+](=O)[O-])cc1,–,–,94.6,30.2
CN(C)c1ncnc2c1NC1=C(S2)C(=NCCCC(=O)O)CC(C)(C)C1,–,86.6,–,–
